# About 4,000 (25%) of roughly 16,000 compounds were called active. Inconclusive results (about 26%) are left out. The call rests on the fitted dose curve; in most records, active means well fitted curve in the direction sought with a large enough effect; inconclusive means small, poorly fitted or top-dose-only effect, or effect the other way; inactive means no such curve, though single readings can be large or run the other way. Only a sample is shown.
# Target: Cytochrome P450 2C9 (Homo sapiens) (UniProt P11712)
# Sequence (P11712 whole entry, looked up): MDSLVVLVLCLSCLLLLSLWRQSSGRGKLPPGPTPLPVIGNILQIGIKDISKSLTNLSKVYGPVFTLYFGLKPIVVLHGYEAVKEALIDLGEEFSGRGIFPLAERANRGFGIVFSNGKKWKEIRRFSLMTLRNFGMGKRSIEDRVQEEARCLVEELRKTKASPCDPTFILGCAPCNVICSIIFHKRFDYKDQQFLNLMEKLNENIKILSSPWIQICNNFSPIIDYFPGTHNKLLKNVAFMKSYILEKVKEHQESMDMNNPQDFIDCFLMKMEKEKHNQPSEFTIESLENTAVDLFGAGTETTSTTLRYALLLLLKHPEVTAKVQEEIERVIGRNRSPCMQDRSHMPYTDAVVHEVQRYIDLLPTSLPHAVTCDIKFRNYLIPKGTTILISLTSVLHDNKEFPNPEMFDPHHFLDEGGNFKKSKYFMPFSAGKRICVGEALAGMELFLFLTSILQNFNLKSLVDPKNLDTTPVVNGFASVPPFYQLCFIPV
# Experiment: Cytochrome panel assay with activity outcomes
# Conditions: recombinant CYP, pro-luciferin dealkylation, luminescence, p450-cyp2c9; series mostly up to 57.1 µM; activity, negative = inhibition: at the top concentration
# On the % scale 0 is the no-effect control and ±100 the full control effect.
SMILES,"activity, negative = inhibition",AC50
O=C(N/N=C/c1cc([N+](=O)[O-])ccc1N1CCNCC1)c1ccc([N+](=O)[O-])cc1,-9.44% (inactive),–
COc1cc(C(=O)NC(=S)Nc2cccc(-c3cc4ccccc4oc3=O)c2)cc(OC)c1OC,–,3.55 µM (active)
COC(=O)C1(CC(C)C)C=C2C(=C(C(C)C)C(=O)C2C)CN1 (configuration not stated),–,12.6 µM (active)
COc1ccc2cc(CCC(C)=O)ccc2c1,-16.9% [at 25.6 µM] (inactive),–
Cc1cc(C)c2c(N)c3ccccc3nc2n1,-20.2% (inactive),–
c1cncc(CNc2ncnc3ccc(-c4ccoc4)cc23)c1,0.357% [at 2.29 µM] (inactive),–
COc1nc(Cl)nc(Cl)c1Cl (tested in a mixture with another compound),-7.53% [at 11.4 µM] (inactive),–
COc1ccc2c(c1)c(=O)oc1c(C)c(OCC(=O)N3CCc4ccccc4C3)ccc12,–,1 µM (active)
CCOC(=O)N/N=C1/C[C@@H](O)[C@@H](O)[C@@H]2[C@@H]3C(=O)N(Cc4ccccc4)C(=O)[C@H]3CC[C@H]12,-12.9% [at 11.4 µM] (inactive),–
CC1(C)CC(=O)c2c(Cc3ccccc3)n[nH]c2C1,–,14.1 µM (active)
COc1cccc(Sc2cc(N3CCOCC3)nc(-c3ccccc3)n2)c1,–,10 µM (active)
COc1ccccc1-c1nc(N(C)Cc2ccco2)c2ccccc2n1,-7.62% [at 2.29 µM] (inactive),–
CCOC(=O)CCCc1c[nH]c2ccccc12,–,7.94 µM (active)
O=C(COC(=O)c1cccc(S(=O)(=O)N2CCN(c3ccccc3)CC2)c1)NCc1ccco1,–,2.24 µM (active)
CNCCc1ccccn1,3.59% [at 25.6 µM] (inactive),–
O=C(c1cc(C(F)(F)F)cc(C(F)(F)F)c1)N1CCC2(CCN(Cc3nccs3)CC2)CC1,–,12.6 µM (active)
c1ccc2oc(C3=NCCN3)cc2c1,6.13% (inactive),–
CN1CCCCC1=NCCCn1cnc2c1c(=O)n(C)c(=O)n2C,6.66% (inactive),–
COC(=O)CNC(=O)CN1C(=O)N(c2ccc(Cl)cc2)C(N(O)C(=O)Nc2ccc(Cl)cc2)C1(C)C (configuration not stated),–,14.1 µM (active)
NC(=S)SCCC(=O)O,-6.98% [at 11.4 µM] (inactive),–
CCN(CC)C(=O)CSc1nnc(CNc2ccc(F)cc2)o1,-13.6% (inactive),–
O=C(N/N=C/c1c[nH]c2ccccc12)c1ccn(Cc2ccc(Cl)cc2Cl)n1,–,1.26 µM (active)
COc1ccccc1CN1CC[C@@]2(CCCN(C(=O)c3ccco3)C2)C1,5.94% (inactive),–
c1cc(CNCCCN2CCOCC2)ccn1,–,inactive
Cc1nc2cnc(N3CCN(C)CC3)nc2n(CCc2ccccc2)c1=O,0.67% (inactive),–
CNc1ccnc(-c2ccccc2CN(C)C)n1,0.444% [at 2.29 µM] (inactive),–
COC(=O)c1sccc1NC(=O)CSc1cc(Cl)ccc1Cl,–,7.08 µM (active)

# Source: PubChem BioAssay AID1851 (National Center for Advancing Translational Sciences (NCATS), 2009)
